# Only a selection was taken, and hits are over-represented in it overall.
# Pf Dd2 inh: Plasmodium falciparum Dd2 growth inhibition; AID 1347417; Potency, µM (titrated, usually from 28.9 µM), inactives show at the top dose activity, negative = inhibition, usual class: inhibitors; P. falciparum Dd2 growth, SYBR Green, 72 h; hit rate 4.3% among 120,000; active means well fitted inhibition curve with a large enough effect;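 further: plate controls were DMSO vehicle for no effect and reference drug for full effect; nearly all actives have a fitted effect of over 65% in size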
#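 Infected erythrocytes (Dd2, 0.3% parasitemia, 2.5% hematocrit final) are added to compound in RPMI-1640/Albumax II medium, grown 72 h at 37C in low oxygen, then lysed with saponin/Triton-X containing SYBR Green and read by fluorescence.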
# * hit, by the source's call; i = inactive; [ ] = another dose, or the depositor's remark. Potency means the concentration at half of the fitted maximal effect.
SMILES,Pf Dd2 inh
CCNC(=O)CCc1c(C)nn(-c2ccccc2)c1Oc1ccccc1F,i
COc1cccc(NC(=O)NC[C@H]2O[C@@H](CO)[C@@H](O)[C@H]2N2CCN(c3ccccc3OC)CC2)c1,-1%
Cc1nc(N2CCC(NC(=O)c3ccco3)CC2)cc(C(F)(F)F)n1,i
COC(=O)N1CCCCC(NC(=O)CCCc2nc(-c3ccccc3C)no2)C1 (stereo unspecified),-19%
N#Cc1cccc(NC(=S)O[C@@H]2CO[C@H]3[C@@H]2OC[C@@H]3n2nnnc2SCc2ccco2)c1,-8%
Cc1ccccc1[C@H]1[C@@H](C(=O)NCCn2ccnc2)C[C@@](C)(C(=O)O)N1C,-2%
NC(=O)[C@@H]1C[C@H](Oc2cccnc2)CN1S(=O)(=O)c1ccc2c(c1)OCCO2,8%
NCCC1CCN(C(=O)Nc2ccccc2F)CC1,-19%
COc1ccc(-c2nc(C)nc3c2CN([S+](=O)([O-])c2cccc(OC)c2)CC3)cc1,-7%
O=C(c1ccccn1)C1CCCN(c2ncncn2)C1 (stereo unspecified),4%
Nc1c(C(=O)Nc2ccc(Cl)c(C(F)(F)F)c2)sc2nc3c(cc12)N1CCC3CC1,2.8µM*
COc1ccc(S(=O)(=O)c2c(Nc3ccc(C)cc3C)sc(C(=O)c3ccc(F)cc3)c2N)cc1,11µM*
O=C(NC1CC1)C1CCc2nnc(-c3ccc(Cl)cc3Cl)n21 (stereo unspecified),17%
CCOC(=O)c1cccc(NC(=O)C2CCCN(S(=O)(=O)c3cc(Br)cc4c3N(C(=O)CC)CC4)C2)c1 (stereo unspecified),-23%
Cc1ccc(-n2c(C3CCN(C(=O)c4cc(F)ccc4Cl)CC3)n[nH]c2=O)cc1,i
CCC(=O)NCc1cc2c(nc1OC)CN(C1CCCC1)C2=O,-7%
COc1ccc(C(=O)N2CCOC3(CCN(C(=O)C4CCN(C)CC4)CC3)C2)cc1,5%
COc1ccccc1NC(=O)NCCCN1CCN(c2ccc(F)cc2)CC1,i
CC(=O)Nc1cccc(-c2ccc3ncn(-c4ccc(F)cc4F)c(=O)c3n2)c1,-22%[44.1 µM]
Cc1cc(C)cc(Oc2nc3c(C)cccn3c(=O)c2/C=C(\C#N)c2nc3ccccc3s2)c1,0.89µM*
CCOC(=O)c1c(C)oc2nc(C)nc(NCC3CCN(Cc4ccc(Cl)cc4)CC3)c12,13µM*
Cc1cc(C)c(CNC(=O)[C@H]2CNC[C@@H](C(=O)N3CCCC3)C2)cn1,1%
Cc1ccc(O)c(NC(=O)c2noc3c2CCCCC3)c1,4.5µM*
CCOC(=O)c1sc2ccccc2c1S(=O)(=O)Nc1cccc(C(F)(F)F)c1,i
Cc1ccsc1C(=O)N1CCC2(CC1)NC(=O)N(c1ccccc1)N2,43%
SMILES,Pf Dd2 inh
O=C(NCCCn1cccn1)c1cccnc1N1CC2CC(C1)[C@H]1CCCC(=O)N1C2 (stereo partly specified),-18%
CC(C)NC(=O)N1CCC2(CC1)CN(C(=O)c1ccnc(N)c1)Cc1ccccc1O2,7%
CCNC(=O)c1cc2n(n1)CC(c1ccc(Br)cc1)OC2 (stereo unspecified),i
O=C([C@@H]1C[C@H](Oc2cccnc2)CN1C(=O)Nc1ccccc1F)N1CCCC1,-13%
CC(=O)N(C1CC1)C1CCOC2(CCN(C(=O)c3nccc4ccccc34)CC2)C1 (stereo unspecified),-23%
CC(C)C[C@@H]1N[C@H](C(=O)N2CCOCC2)Cc2cn(Cc3ccncc3)c3cccc1c23,10µM*
CCN(CC)CCNC(=O)c1ccc2c(c1)N(S(C)(=O)=O)CC2,24%
O=C1CC(c2ccccc2)N(C(=O)CNC(=O)C2CCOCC2)CCCCCN1 (stereo unspecified),23%
COc1cccc(C(=O)N2CCC(C(NC(=O)c3ccccc3)C(=O)NCc3ccco3)CC2)c1 (stereo unspecified),8.9µM*
O=C1CCC2(CCN(c3nc4ccccc4s3)CC2)CN1Cc1cccnc1,-23%
COc1ccc(Cn2c(-c3ccc(Cl)cc3)nc(C)c(CCO)c2=O)cc1F,-23%
O=C(c1ccc(F)c(Cl)c1)N1CCC(c2n[nH]c(=O)n2-c2ccccc2)CC1,-11%
CC(C)(C)CN1CCOC[C@H]1c1ncc(-c2ccc(Cl)cc2)[nH]1,-3%[44.1 µM]
Cc1cccnc1CN(C)c1cc(C2CC(O)C2)ncn1 (stereo unspecified),13%
COCCN1C(=O)c2ccccc2C(C(=O)NCc2ccco2)C12CCCCC2 (stereo unspecified),0%
CCc1cccc2c(C(CC(=O)NC(C)C(C)C)c3ccc(OC)c(OC)c3)c[nH]c12 (stereo unspecified),-4%
CN(C)c1ccc(-c2nnnn2[C@H]2CO[C@H]3[C@@H]2OC[C@H]3OC(=O)Nc2ccc(Oc3ccccc3)cc2)cc1,i
Cc1c(Cl)cccc1NC(c1ccc(F)cc1)c1nnc(-c2ccccc2)o1 (stereo unspecified),i
COc1ccc(CNC(=O)C[C@@H]2CCNC[C@@H]2Cc2cc(CN3CCOCC3)on2)cc1,16%
Cc1ccc(C)c(N2CCN(c3nc4ccccc4c(=O)n3-c3ccccc3)CC2)c1,i
O=C(c1ccccc1Br)N1CC(n2cc(COc3ccc(F)cc3)nn2)C1,11µM*
Cc1noc2c(-c3cccnc3NC3CCN(C)CC3)cc(-c3ccc(Cl)cc3)nc12,i
N#Cc1ccc(CN2CC[C@@H]3OCC(=O)N(CCc4cccnc4)[C@H]3CC2)cc1,3%[44.1 µM]
COc1ccc(S(=O)(=O)NC(C)(C)CO)cc1-c1nnc2c3ccccc3c(C)nn12,i
CCc1c(C)sc2c1CCN(Cc1ccccc1F)C2c1ccccc1 (stereo unspecified),3.2µM*
SMILES,Pf Dd2 inh
COc1ccc(-n2cc(C(=O)NCCc3ccc(C)cc3)c3ccccc3c2=O)cc1,i
Cc1ccc(Cl)cc1N1CCN(C(=O)c2ccc3c(c2)N(Cc2ccccc2)CCS3)CC1,8.9µM*
COc1ccccc1C(=O)NCCSc1c(C)[nH]c2ccccc12,15%
Fc1ccc(-c2cnc3n2C[C@H](CNCc2ccccc2Cl)OC3)cc1,-2%[44.1 µM]
CN(CCc1ccccn1)[C@H]1[C@@H]2OC[C@@H](O2)[C@@H](NCc2ccc(F)cc2)[C@@H]1O,i
O=C(Nc1ccccc1)N[C@H]1C[C@H]2C(=O)NC[C@@H](CCC(=O)N3CCCCC3)N2C1,i
Cc1ccc(C(=O)/C=C/c2cn(CC(O)CN3CCc4ccccc43)c3ccccc23)cc1 (stereo unspecified),5.6µM*
CC(C)CCN1CCCC2(C1)C(=NC1CCCC1)NC(=O)N2c1cc(F)cc(F)c1 (stereo unspecified),10µM*
CCCC(=O)N1C2CCCC1CC(=O)C2,0%[44.1 µM]
CC(C)=CCC1(C(=O)O)CCCN(C(=O)C2(Cn3cccn3)CC2)C1 (stereo unspecified),-7%
COCCN1C(=O)c2ccccc2C(C(=O)NCCc2ccc(OC)cc2)C12CCCC2 (stereo unspecified),i
CCOC(=O)c1ccc(NC(=O)c2c(NCc3cc(OC)c(OC)cc3OC)sc3c2CCCC3)cc1,13µM*
CCC(c1cccs1)N1C(=O)[C@H]2CN(S(=O)(=O)c3cn(C)cn3)C[C@H]2C1=O (stereo partly specified),i
Cc1ccc(N2CCN(S(=O)(=O)c3ccc(Cl)c4ccccc34)CC2)c(C)c1,17%
Cc1ccc(Nc2c(-c3ccc(N4CCOCC4)cc3)nc3ccc(Cl)cn23)cc1,47%
O=C(CN1C(=O)COc2ccc(C(=O)COc3cccc(F)c3)cc21)NCc1ccc(F)cc1,-16%

# High-throughput results deposited in PubChem BioAssay by National Center for Advancing Translational Sciences (NCATS).
